Each molecule was assayed on Trichuris muris adult worms (assay: mean motility score (Paragon pixel variance) of adult worms (arbitrary units); higher = more motile worms, i.e. less anthelmintic effect; extreme values may be limits of the assay). Settings: 100 µM; 24 h.
In short: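 Single adult Trichuris muris worms, collected from infected NOD SCID mice, were placed in 96-well plates with 100 μL RPMI-1640 plus antibiotics and drug at 100 μM (1% v/v DMSO), then kept at 37°C and 5% CO2 for 24 h. Plates were filmed on an automated phenotyping platform (200 frames, 100 ms apart). Motility score came from Paragon pixel-variance analysis, averaged across replicate wells. Each drug had three worms in three wells, run on three separate occasions, with vehicle and positive controls.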

Row | Compound | mean motility score
1 | NCCCC[C@H](N[C@@H](CCc1ccccc1)C(=O)O)C(=O)N1CCC[C@H]1C(=O)O [lisinopril] | 1970
2 | Nc1ccc(S(=O)(=O)Nc2ncccn2)cc1 [sulfadiazine] | 2030
3 | CC(=O)N1CCN(c2ccc(OC[C@@H]3CO[C@@](Cn4ccnc4)(c4ccc(Cl)cc4Cl)O3)cc2)CC1 [ketoconazole] | 1360
4 | Cc1nc2ccc(CN(C)c3ccc(C(=O)N[C@@H](CCC(=O)O)C(=O)O)s3)cc2c(=O)[nH]1 [raltitrexed] | 3030
